Source: PubChem BioAssay (National Center for Advancing Translational Sciences (NCATS))
This is a sample that favours compounds with a hit; in the whole collection about 13% have one here.
HCV inh: blocks hepatitis C virus; Potency, µM (titrated, usually from 41.8 µM), for inactives: at the highest dose activity change, negative = inhibition, actives largely listed as inhibitors; AID 651820; Huh7.5.1 HCVcc-Cre infection, luciferase reporter, 44 h; actives 3.4% (n = 340,000); also: potency is read from the fitted curve at half-maximal effect
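A cell-based infection assay in which seeded cells (1,000 per well) receive test compound after 4 h, are inoculated with HCVcc-Cre at approximately 0.5 moi, and are incubated 44 h before luminescence detection.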
Pf growth 96h: P. falciparum growth inhibition at 96 hours | P. falciparum luciferase reporter growth, 96 h | AID 504834 | actives 6.9% (n = 320,000) | Potency, µM (highest dose often 28.7 µM), without a hit: top-dose activity change, negative = inhibition, hits mostly inhibitors; also: potency is read from the fitted curve at half-maximal effect
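Infected RBCs, 2% Hct / 0.05% parasitemia final; luciferase-reporter P. falciparum; cpd 96 h, 37 C, 5% CO2; luciferase detection reagent; luminescence.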
Pf growth 48h: inhibits P. falciparum growth in the first generation, 48 h. P. falciparum luciferase growth in erythrocytes, 48 h. Potency, µM (titrated, usually from 28.7 µM), for inactives: at the top dose activity change, negative = inhibition, usual class: inhibitors. actives 5.9% (n = 310,000). AID 504832; also: potency is read from the fitted curve at half-maximal effect
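Compounds are pin-transferred into medium, infected erythrocytes (2% hematocrit, 0.1% parasitemia final) are added, and plates sit one parasite generation at 37 C in 5% CO2. Detection reagent is then added and luminescence measured.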
HCMV inh: inhibitors of human cytomegalovirus; actives 4.5% (n = 410,000); HFF cells, HCMV-luciferase reporter, 72 h; hits give low values; activity change, negative = inhibition, % at 57.5 µM; AID 1259415; in the data active = activity change below about -60%; inconclusive = no clear call, values can overlap the other calls; inactive = above about -39%
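Two compound doses tested in HFFs infected with HCMV-luciferase, MOI 1 PFU/cell, 72 h at 37C. Lysate luminescence read with OneGlo; data normalized against buffer-only and 10uM Salinomycin inhibitor controls.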
Starred values were filed as active, the others as inactive; u = inconclusive; x = no result given; + = active, no number; ! = a repeat was not active; [ ] = remark or other dose. Unless noted, calls follow the shape of the dose curve; as a rule, active = well fitted inhibition curve with a large enough effect; inconclusive = small, poorly fitted or top-dose-only effect, or another doubt; inactive = no such curve, though single readings can be large or run the other way. % is scaled to controls: 0 for no effect and ±100 for the full control effect.

SMILES | HCV inh | Pf growth 96h | Pf growth 48h | HCMV inh
COc1cc2ccccc2c2c1CCCC2=O | 13µM* | -20% | x | -6
Cc1ccc(S(=O)(=O)N2CCCCC2)cc1NC(=O)c1c(-c2ccccc2)noc1C | 10% | u | u | 16
CC(=O)Nc1ccc(N2N=C(C)C(N=Nc3ccccc3)C2=O)cc1 (centres undefined) | -2% | 26% | 15% | -101*
CC(=O)Nc1ccc(/C=C/c2ccc3cccc([N+](=O)[O-])c3n2)cc1 | 11µM* | u | 59% | -90*
CC(=O)c1cccc(NC(=S)N2CCN(S(=O)(=O)c3ccc(F)cc3)CC2)c1 | -8% | u | u | u
COc1cc(C(=O)Nc2sc3c(c2C#N)CCCC3)c(Br)c(OC)c1OC | x | x | x | -18
COc1ccc(-c2nnc(SCC(=O)Oc3c(C)cccc3C)o2)cc1OC | x | x | x | 21
COc1cc(NC(=O)C2CC(c3cccc(Br)c3)=NO2)cc(OC)c1OC (centres undefined) | -21% | 4% | u | 15
Cc1cnc(NC(=O)CSC(=S)N2CCOCC2)s1 | -4% | 67% | 38% | -23
CC1CCN(S(=O)(=O)c2ccc3c(c2)CCC(=O)N3CC(=O)Nc2cccc(C#N)c2)CC1 | x | u | 12µM* | 55
CC1=NN(c2nc(-c3ccc(C)cc3)cs2)C(=O)C1N=Nc1ccc(C(N)=O)cc1 (centres undefined) | 2.8µM* | -1% | 5% | u
Cc1cccn2c(=O)c(C=C(C#N)C#N)c(N3CCN(c4ccccc4)CC3)nc12 | -21% | u | u | 46
COc1ccccc1NC(=O)CN(c1cc(C)cc(C)c1)S(=O)(=O)c1c(C)[nH]c(=O)[nH]c1=O | x | x | x | 13
CC(Sc1nnc2c(n1)[nH]c1ccccc12)C(=O)N(C)C1CCCCC1 (centres undefined) | 6.3µM* | u | u | -85*
Cc1ccc(C(=O)Nc2cc(Cl)ccc2OC(=O)c2ccc(C)cc2)cc1 | x | 0.47µM* | u | 74
CC(=O)c1c(O)cc(C)n(Nc2nc(C)cc(C)n2)c1=O | -5% | u | 12µM* | 35
CCC(C)n1cnc2c(c1=O)c1nc3ccccc3nc1n2-c1ccc2c(c1)OCCO2 (centres undefined) | 17% | 13µM* | 14% | -33
CCC(=O)Nc1cccc(C(=O)/C=C/c2ccc(F)cc2)c1 | 10µM* | u | u | -99*
COc1ccccc1C1CCN(Cc2ccc(Cl)cc2Cl)CC1 | -14% | u | x | -1
O=C(c1cnn2c(C(F)F)cc(-c3ccccc3)nc12)N1CCCCC1c1cccnc1 (centres undefined) | -15% | u | 1.7µM* | -7
COc1ccc(-c2cc3nccc(-c4cc(Cl)c(C)cc4O)n3n2)cc1 | x | x | x | 45
CN(C)S(=O)(=O)c1ccc(NC(=O)N2CCN(c3cccc(C(F)(F)F)c3)CC2)cc1 | 11µM* | 12µM* | 12µM* | -79*
COc1ccc(C(=O)NCCS(=O)(=O)N2CCN(C(=O)c3ccco3)CC2)cc1 | -2% | -28% | 24% | 5
CC1(C)CC(=O)C(C=NCCN2CCN(C(=O)Cc3ccccc3)CC2)=C(O)C1 | -6% | u | x | 16
O=C1CSC(=S)N1c1ccc(F)c(Cl)c1 | 6% | 12µM* | u | u
SMILES | HCV inh | Pf growth 96h | Pf growth 48h | HCMV inh
Cc1cc(-c2ccccc2)cc(=O)[nH]1 | 26% | x | x | 39
O=[N+]([O-])c1cccc(NC(=S)N2CCc3ccccc32)c1 | u | u | 9% | -12
Cc1cc(NC(=O)CCNS(=O)(=O)c2ccc3c(c2)CCCC(=O)N3)ccc1Br | x | x | x | -29
COc1ccccc1-c1nnc(SCc2nc3ccccc3[nH]2)n1C | 0% | x | -11% | 53
Cc1cc(C)cc(CC(=O)N2CCC2(C)C(=O)NS(=O)(=O)Cc2ccccc2)c1 (centres undefined) | x | x | x | 17
CCOc1ccc(CNC(=O)c2ccc3[nH]c(C)c(C)c3c2)cc1OC | x | x | x | +
COc1ccc(Cl)cc1NC(=O)c1cc(-c2ccc(C)cc2O)n[nH]1 | -1% | -14% | u | -34
O=C(O)c1ccc(Oc2ccc(C(F)(F)F)cn2)cc1 | 11% | 16% | -4% | 58
CCOC(=O)C1CCCN(C(=O)c2cccc(S(=O)(=O)N3CCCC3)c2)C1 (centres undefined) | -4% | u | u | 0
COc1ccc(CC2(CO)CCN(Cc3cccc4nccnc34)CC2)cc1 | -13% | u | -5% | -2
CCN1CCN(c2ccc(S(=O)(=O)N3CCCCC3)cc2NC(=O)/C=C/c2ccc(OC)c(OC)c2)CC1 | 2% | 6.6µM* | 6.6µM* | -4
CCN(CCCNC(=O)Cn1ncc2c3ccccc3n(C)c2c1=O)c1cccc(C)c1 | x | x | x | 21
CN(C)[C@@H]1C(=O)C(C(N)=O)=C(O)[C@@]2(O)C(=O)C3=C(O)c4c(O)cccc4[C@@](C)(O)[C@H]3[C@H](O)[C@@H]12 | 14%[8.37 µM] | 3.8µM*! | 13µM*! | u
CS(=O)(=O)Nc1ccc(C(=O)Nc2ccccc2-c2ccccc2)cc1 | 0% | 12µM* | u | -1
O=C(CNC(=O)c1cccc(F)c1)N/N=C/c1cccs1 | 9% | -19% | 42% | -62*
O=C(C1CCC1)N1CCc2cc(S(=O)(=O)Nc3ccc4c(c3)OCCO4)ccc21 | u | 26% | -1% | -82*
COc1ccc(/C=C2\SC(=S)N(CCCC(=O)Nc3cccc(C(=O)O)c3)C2=O)cc1OC | 12% | u | u | -8
CC1=C(C(=O)Nc2ccccc2)C(c2ccc(Br)cc2)n2nc(CCCO)nc2N1 (centres undefined) | x | x | x | 7
CCc1ccc(OCCCC(=O)Nc2nnc(C3CCCO3)s2)cc1 (centres undefined) | 16% | 12µM* | 39% | -20
Cn1c(SCc2ccccc2Cl)nc(=O)c2c1NC(=O)CC2c1cc(F)ccc1F (centres undefined) | x | x | x | 3
COc1ccc(-n2c(=O)c3ccc(C(=O)NCc4ccc(C)cc4)cc3n(CC(=O)Nc3ccc(F)cc3)c2=O)cc1 | x | x | x | -20
CCC(C(=O)Nc1cc(F)ccc1F)n1nc(-c2cc(C)ccc2C)ccc1=O (centres undefined) | x | x | x | 27
COCc1c(C(=O)N(C)Cc2ccccc2N2CCCC2)oc2ccccc12 | u | 9.3µM* | u | u
CCN1CCN(Cc2c(O)ccc3c(=O)c(Oc4ccccc4Cl)c(C(F)(F)F)oc23)CC1 | x | x | x | 3
O=C(Cc1ccc(-n2c(=O)c3sccc3n(CC(=O)Nc3ccccc3F)c2=O)cc1)NCc1ccco1 | 19% | 170% | u | -60*
O=S(=O)(c1cccc(C(F)(F)F)c1)N1CCN(c2nnnn2-c2ccccc2)CC1 | -25% | 8.3µM* | -2% | -2
O=C(Nc1ccc2nn(-c3ccc(F)cc3)nc2c1)c1cccc2c(Cl)cccc12 | x | x | x | 13
NC(=O)C1(N2CCCCC2)CCN(C(=S)Nc2ccc(F)cc2)CC1 | 40% | -16% | -2% | -11
CCN(CC)CCCN(Cc1cc2cc3c(cc2[nH]c1=O)OCO3)C(=S)NCc1ccco1 | -13% | -16% | u | -15
